Measured values reported in PubChem BioAssay (NCATS).
Results filed as inconclusive are left out. The source made the active and inactive calls. Unless noted, calls follow the shape of the dose curve; as a rule, active = well fitted curve in the direction sought with a large enough effect; inconclusive = small, poorly fitted or top-dose-only effect, or another doubt; inactive = no such curve, though single readings can be large; an effect the other way counts as inactive or inconclusive.

Experiments:
[1] = target: Mitogen-activated protein kinase 10 (Mus musculus) (UniProt Q61831); experiment: JNK3 AlphaScreen Assay (AID 530; active = well fitted curve in either direction with a large enough effect, not every such curve was filed as active;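 also: kinase came from lysate of stimulated human HepG2 cells; signal reports phosphorylation of biotinylated GST-cJun 1-79 at Ser73 with 10 µM ATP; % is scaled to controls: 0 for no effect and ±100 for the full control effect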)
Outline: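 qHTS titrations with 15 min compound pre-incubation before adding ATP (10 uM final). Read-out: AlphaScreen of Ser73-phosphorylated biotin-GST-cJun using HepG2 lysate JNK3 activated by IL-1β and TNFα.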

[2] = Cell Viability - Mesenchymal (AID 546);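 also: cells exposed to compound for 40 hours before reading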
Outline: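 CellTiter-Glo luminescence (intracellular ATP, 20 min room temperature) after 40 hr compound exposure at 37 °C of 1000 glomerulus-derived human kidney mesenchymal cells/well; AC50 values obtained by fitting qHTS concentration-response data to the Hill equation.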

[3] = Cellular Toxicity (caspase-3) Jurkat (AID 655); settings: Jurkat caspase-3 activation, luminescence; caspase-3 activation: at 92.2 µM (top of the series), DMSO = 0%, tamoxifen = 100%;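 also: cells exposed to compound for 16 h at 37 °C before reading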
Outline: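 qHTS in human Jurkat T-cell leukemia line: 16 hr compound treatment at 37 °C, caspase-3/7 activity measured by Caspase-Glo luminescence. AC50 derived from Hill equation.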

[4] = Cellular Toxicity (caspase-3) BJ (AID 658);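 also: cells exposed to compound for 16 hours; 0% = DMSO basal and 100% = 10 µM staurosporine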
Outline: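 Caspase-Glo 3/7 luminescence, read 1 hr after reagent at room temperature, in normal BJ fibroblasts exposed 16 hours at 37 °C. AC50 values from Hill-equation concentration-response, scaled between DMSO basal and 10 uM staurosporine as 100%.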

[5] = Cellular Toxicity (caspase-3) MRC-5 (AID 659);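 also: 0% = DMSO basal and 100% = 10 µM staurosporine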
Outline: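 Luminescent Caspase-Glo 3/7 read-out (1 h, room temperature) after a 16 h, 37 °C compound exposure of MRC-5 lung fibroblasts at 1500 cells/well. Concentration-response AC50 from Hill equation; 0% DMSO, 100% 10 uM staurosporine.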

[6] = target: Cytochrome P450 3A4 (Homo sapiens) (UniProt P08684); experiment: qHTS Assay for Inhibitors and Substrates of Cytochrome P450 3A4 (AID 884); also: % is scaled to controls: 0 for no effect and ±100 for the full control effect; nearly all actives have a fitted effect of over 50% in size
Cytochrome P450 3A4 (Homo sapiens), sequence (P08684 whole entry, looked up): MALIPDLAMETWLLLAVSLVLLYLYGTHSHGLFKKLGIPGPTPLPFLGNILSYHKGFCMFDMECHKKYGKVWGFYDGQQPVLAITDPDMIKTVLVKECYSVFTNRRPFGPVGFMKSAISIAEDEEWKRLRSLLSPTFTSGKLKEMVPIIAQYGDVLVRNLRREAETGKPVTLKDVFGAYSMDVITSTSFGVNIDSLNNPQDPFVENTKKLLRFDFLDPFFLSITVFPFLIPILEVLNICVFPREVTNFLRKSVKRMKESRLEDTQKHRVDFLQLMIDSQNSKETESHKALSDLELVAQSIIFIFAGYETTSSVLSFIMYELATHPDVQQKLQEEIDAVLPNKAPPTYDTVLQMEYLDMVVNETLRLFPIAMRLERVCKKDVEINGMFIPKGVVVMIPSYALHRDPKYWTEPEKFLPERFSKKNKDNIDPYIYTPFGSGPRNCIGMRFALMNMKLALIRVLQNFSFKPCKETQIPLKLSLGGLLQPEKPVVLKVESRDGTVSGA
Outline: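 Luminescent readout of luciferin produced by CYP3A4 (20 nM) dealkylation of Luciferin-PPXE, 25 uM (its KM). NADPH-driven reaction ran 60 min at RT after 10 min compound preincubation; data scaled to 57 uM ketoconazole as 100% inhibition.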

[7] = Cell Viability - LYMP2-001 (AID 921);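 also: 0% = DMSO only and full inhibition = tetraoctylammonium bromide control wells; nearly all actives have a fitted effect of over 70% in size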
Outline: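 A lymphoblastoid cell line of human origin was treated with library compounds across a concentration series for 24 hours, and viable cell number was estimated from ATP-driven luciferase light output. Hill modeling gave AC50.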

[8] = MultiTox-Fluor Cytotoxicity Assay - LYMP1-001 - Live Cells (AID 947);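 also: 0% = DMSO only and full inhibition = tetraoctylammonium bromide control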
[9] = MultiTox-Fluor Cytotoxicity Assay - LYMP1-002 - Live Cells (AID 955);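 also: cells exposed to compound for 16 hours; % is scaled to controls: 0 for no effect and ±100 for the full control effect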
Outline: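 Cells were seeded at 2500 per well and incubated 5 hr. Compounds were then added for 16 hr at 37 C, followed by MultiTox-Fluor reagent for 60 min at room temperature and fluorescence reading of viable-cell protease signal.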

[10] = Cell Viability - LYMP2-005 (AID 967);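 also: plate controls were DMSO only for no effect and 92 µM tetraoctylammonium bromide control for full effect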
Outline: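 Luciferase-based ATP quantitation served as the viability measure in human lymphoblastoid LYMP2-005 cells exposed to test compounds for 24 h at 37 C in complete culture medium. Potency (AC50) was obtained by fitting concentration-response curves with the Hill equation.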

[11] = Cell Viability - LYMP2-015 (AID 971);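 also: 0% = DMSO only and full effect = 92 µM tetraoctylammonium bromide; nearly all actives have a fitted effect of over 55% in size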
Outline: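 Cells are seeded at 2500 per well and incubated 5 hr at 37 C. Compounds are added across a concentration series for 24 hr at 37 C. CellTiter-Glo is added, and luminescence is read after 30 min at room temperature.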

[12] = qHTS assay for small molecule antagonists of retinoid X receptor alpha signaling (AID 588546; active = well fitted inhibition curve with a large enough effect in the signal ratio, with a control signal flat, not every such curve was filed as active; the % refers to the signal ratio;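 also: cells stimulated with 9-cis-retinoic acid as agonist; % is scaled to controls: 0 for no effect and ±100 for the full control effect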); settings: HEK293T RXRa-UAS-bla, beta-lactamase ratio, antagonist mode; measured here: W530 green channel, cytotoxicity proxy
Outline: (§1)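 Beta-lactamase reporter inhibition, read as CCF4 fluorescence ratio (ex 405, em 460/530 nm) after 2 h at RT. HEK293T UAS-bla cells, 2500/well, were stimulated with 9-cis-RA at 500 or 100 nM final alongside test compound for 18 h at 37 C.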

[13] = target: Retinoic acid receptor RXR-alpha (Homo sapiens) (UniProt P19793); experiment: as above; settings: HEK293T RXRa-UAS-bla, beta-lactamase ratio, antagonist mode
Retinoic acid receptor RXR-alpha (Homo sapiens), sequence (P19793 whole entry, looked up): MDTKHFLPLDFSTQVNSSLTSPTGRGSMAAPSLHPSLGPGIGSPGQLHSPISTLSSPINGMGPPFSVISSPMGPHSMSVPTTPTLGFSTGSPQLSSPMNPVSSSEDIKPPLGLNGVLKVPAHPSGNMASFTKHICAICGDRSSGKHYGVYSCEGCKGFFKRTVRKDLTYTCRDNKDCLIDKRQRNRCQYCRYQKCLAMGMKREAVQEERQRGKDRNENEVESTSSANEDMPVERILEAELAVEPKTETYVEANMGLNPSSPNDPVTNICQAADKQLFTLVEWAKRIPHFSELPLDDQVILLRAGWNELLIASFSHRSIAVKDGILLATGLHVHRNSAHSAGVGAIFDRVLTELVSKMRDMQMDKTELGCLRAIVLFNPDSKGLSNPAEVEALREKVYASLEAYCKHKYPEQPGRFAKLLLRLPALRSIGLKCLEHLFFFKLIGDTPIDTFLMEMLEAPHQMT
Outline: as §1

[14] = target: Voltage-gated inwardly rectifying potassium channel KCNH2 (Homo sapiens) (UniProt Q12809); experiment: qHTS Assay for Small Molecule Inhibitors of the Human hERG Channel Activity (AID 588834);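 also: lower thallium flux fluorescence means stronger hERG block; nearly all actives have a fitted effect of over 50% in size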; also: potency is read from the fitted curve at half-maximal effect
Voltage-gated inwardly rectifying potassium channel KCNH2 (Homo sapiens), sequence (Q12809 whole entry, looked up): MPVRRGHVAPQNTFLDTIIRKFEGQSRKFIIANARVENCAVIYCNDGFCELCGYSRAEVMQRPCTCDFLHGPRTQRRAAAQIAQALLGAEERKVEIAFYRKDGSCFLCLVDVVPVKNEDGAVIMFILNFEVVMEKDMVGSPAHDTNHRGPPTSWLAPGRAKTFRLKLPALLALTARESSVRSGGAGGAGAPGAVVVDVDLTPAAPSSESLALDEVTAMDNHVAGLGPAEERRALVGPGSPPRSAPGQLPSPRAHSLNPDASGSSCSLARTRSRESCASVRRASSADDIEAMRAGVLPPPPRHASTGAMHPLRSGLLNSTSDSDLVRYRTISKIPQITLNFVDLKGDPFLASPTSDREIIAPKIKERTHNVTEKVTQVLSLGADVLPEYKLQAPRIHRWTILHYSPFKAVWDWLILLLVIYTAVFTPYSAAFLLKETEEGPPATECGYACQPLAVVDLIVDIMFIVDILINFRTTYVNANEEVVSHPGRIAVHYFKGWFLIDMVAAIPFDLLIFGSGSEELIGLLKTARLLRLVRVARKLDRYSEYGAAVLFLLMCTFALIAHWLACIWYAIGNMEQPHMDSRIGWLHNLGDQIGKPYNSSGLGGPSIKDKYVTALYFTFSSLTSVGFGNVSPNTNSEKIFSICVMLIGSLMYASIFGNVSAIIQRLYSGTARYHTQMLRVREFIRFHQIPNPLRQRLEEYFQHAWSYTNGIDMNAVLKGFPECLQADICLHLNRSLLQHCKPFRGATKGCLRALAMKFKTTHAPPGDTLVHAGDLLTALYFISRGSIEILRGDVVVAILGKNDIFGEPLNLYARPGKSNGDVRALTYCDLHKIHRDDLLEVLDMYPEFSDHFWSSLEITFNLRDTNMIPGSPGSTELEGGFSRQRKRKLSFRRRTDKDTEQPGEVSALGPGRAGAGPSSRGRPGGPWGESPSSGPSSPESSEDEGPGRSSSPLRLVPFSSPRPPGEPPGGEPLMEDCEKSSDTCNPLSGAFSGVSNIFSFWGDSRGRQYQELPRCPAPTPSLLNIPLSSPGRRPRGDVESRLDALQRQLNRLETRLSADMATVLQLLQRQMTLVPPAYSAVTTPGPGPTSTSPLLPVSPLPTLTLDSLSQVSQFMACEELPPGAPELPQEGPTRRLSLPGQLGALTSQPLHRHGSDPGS
Outline: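 Homogeneous FluxOR thallium flux assay using hERG-expressing U2OS cells (BacMam). Compound treatment about 10 minutes preceded stimulation; reduced fluorescence taken as channel block.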

[15] = qHTS assay for small molecule disruptors of the mitochondrial membrane potential - 5 hr assay (AID 651755; calls by dose curve; also: % is scaled to controls: 0 for no effect and ±100 for the full control effect; nearly all actives have a fitted effect of over 40% in size)
Outline: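 Membrane-potential dye readout: red aggregate (540 ex/590 em) versus green monomer (490 ex/535 em) fluorescence after 30 min dye loading, following 5 hr compound exposure at 37C of overnight-plated HepG2 cells.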

[16] = qHTS assay for environmental chemicals that activate the Aryl hydrocarbon Receptor (AhR) signaling pathway (AID 651777); settings: 1A2-DRE human hepatoma cells, luciferase, 24 h; activation: stronger effect = higher value; also: nearly all actives have a fitted effect of over 15% in size; also: potency is read from the fitted curve at half-maximal effect; as to activation: % of control where 0% means no effect
Outline: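 Human hepatoma 1A2-DRE cells, stably carrying a dioxin response element and CYP1A2 promoter driving luciferase, were exposed to compounds for 24 hr at 37 C and 5% CO2. Luciferase signal was then read after 30 min One-Glo at room temperature.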

[17] = target: Nuclear receptor ROR-gamma (Homo sapiens) (UniProt P51449); experiment: qHTS assay for small molecule antagonists of the retinoid-related orphan receptor gamma (ROR-gamma) signaling pathway (AID 651802);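 also: CHO cells with doxycycline-induced ROR-gamma expression; % is scaled to controls: 0 for no effect and ±100 for the full control effect; nearly all actives have a fitted effect of over 60% in size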
Nuclear receptor ROR-gamma (Homo sapiens), sequence (P51449 whole entry, looked up): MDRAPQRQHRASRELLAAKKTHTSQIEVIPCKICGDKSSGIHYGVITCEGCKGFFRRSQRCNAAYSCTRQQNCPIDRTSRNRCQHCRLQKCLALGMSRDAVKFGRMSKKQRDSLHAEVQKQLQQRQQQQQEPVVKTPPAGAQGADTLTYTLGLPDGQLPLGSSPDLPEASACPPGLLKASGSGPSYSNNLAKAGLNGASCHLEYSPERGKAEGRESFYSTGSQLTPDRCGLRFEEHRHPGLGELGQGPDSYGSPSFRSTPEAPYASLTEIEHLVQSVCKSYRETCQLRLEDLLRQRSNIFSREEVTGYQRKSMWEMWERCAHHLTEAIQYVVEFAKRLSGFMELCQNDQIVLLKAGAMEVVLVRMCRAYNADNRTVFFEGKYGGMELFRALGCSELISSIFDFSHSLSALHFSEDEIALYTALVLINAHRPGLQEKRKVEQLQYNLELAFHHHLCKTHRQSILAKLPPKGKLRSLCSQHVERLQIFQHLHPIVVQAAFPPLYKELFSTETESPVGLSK
Outline: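 Steps: cells dispensed; compound or DMSO transferred by pin tool; doxycycline added to induce the ROR response element-driven luciferase; plates held 16hr at 37C; ONE-Glo added and luminescence measured.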

[18] = target: Nuclear receptor subfamily 1 group I member 2 (Rattus norvegicus) (UniProt Q9R1A7); experiment: qHTS assay for small molecule activators of the rat pregnane X receptor (rPXR) signaling pathway (AID 651751; call rule not given here; also: 0% is about no effect); settings: rPXR reporter cells, luciferase (One-Glo), 24 h
Nuclear receptor subfamily 1 group I member 2 (Rattus norvegicus), sequence (Q9R1A7 whole entry, looked up): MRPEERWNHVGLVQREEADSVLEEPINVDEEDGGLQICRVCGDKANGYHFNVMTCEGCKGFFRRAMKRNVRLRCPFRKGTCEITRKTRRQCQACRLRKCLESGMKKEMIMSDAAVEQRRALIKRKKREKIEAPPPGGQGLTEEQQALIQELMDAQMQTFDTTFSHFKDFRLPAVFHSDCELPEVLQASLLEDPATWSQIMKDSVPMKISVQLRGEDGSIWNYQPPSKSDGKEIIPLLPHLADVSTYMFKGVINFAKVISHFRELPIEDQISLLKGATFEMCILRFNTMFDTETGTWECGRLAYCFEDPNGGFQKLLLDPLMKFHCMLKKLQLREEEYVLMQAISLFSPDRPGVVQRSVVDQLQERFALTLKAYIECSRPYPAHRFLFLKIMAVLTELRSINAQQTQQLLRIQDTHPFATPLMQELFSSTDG

[19] = qHTS assay for small molecule activators of the human pregnane X receptor (PXR) signaling pathway (AID 720659; call rule not given here; also: 0% is about no effect)
[20] = target: Thyroid hormone receptor beta (Homo sapiens) (UniProt P10828); experiment: qHTS assay for small molecule agonists of thyroid hormone receptor beta signaling (AID 588545; calls by dose curve;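 also: 0% = DMSO only and 100% = 10 nM T3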)
Thyroid hormone receptor beta (Homo sapiens), sequence (P10828 whole entry, looked up): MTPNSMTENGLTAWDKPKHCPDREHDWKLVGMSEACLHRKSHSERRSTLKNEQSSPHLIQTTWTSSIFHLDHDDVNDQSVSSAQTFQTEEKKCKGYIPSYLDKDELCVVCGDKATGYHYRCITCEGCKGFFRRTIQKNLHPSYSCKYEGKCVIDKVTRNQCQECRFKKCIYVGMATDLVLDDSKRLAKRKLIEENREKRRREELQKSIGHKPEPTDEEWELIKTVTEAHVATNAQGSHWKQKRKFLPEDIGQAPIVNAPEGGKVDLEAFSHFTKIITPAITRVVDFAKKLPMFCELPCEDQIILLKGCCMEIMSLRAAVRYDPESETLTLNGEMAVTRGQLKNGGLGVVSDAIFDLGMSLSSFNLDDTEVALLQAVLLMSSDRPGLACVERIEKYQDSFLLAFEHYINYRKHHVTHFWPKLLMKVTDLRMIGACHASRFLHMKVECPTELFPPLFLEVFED
Outline: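 Compounds were tested as agonists in TR-UAS-bla-GripTite HEK 293 cells. After 18 hrs at 37 C, CCF4 substrate was added and fluorescence read after 2 hrs at room temperature.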

Clc1ccc(C(Cl)(Cl)Cl)cc1Cl
inactive: Potency [1] | Potency [2] | caspase-3 activation [3] 0.663% | outcome [4] | outcome [5] | Potency [6] | Potency [7] | outcome [8] | outcome [9] | Potency [10] | Potency [11] | max response [13] -3.13% | Potency [15] | activation [16] -0.831% | Potency [17] | max response [18] 3.68% | outcome [19]
active: Potency [14] 11.2 µM
-6.09%: max response [12]

ClC(Cl)c1ccccc1
inactive: Potency [1] | Potency [2] | caspase-3 activation [3] 2.34% | outcome [4] | outcome [5] | Potency [6] | Potency [7] | outcome [8] | outcome [9] | Potency [10] | Potency [11] | Potency [20] | max response [13] 0.971% | Potency [14] | Potency [15] | activation [16] -2.06% | Potency [17] | max response [18] 3.54% | outcome [19]
4.33%: max response [12]

Cc1cccc(C)c1N
inactive: Potency [1] | Potency [2] | caspase-3 activation [3] -0.00153% | outcome [5] | Potency [6] | Potency [7] | outcome [8] | outcome [9] | Potency [10] | Potency [11] | Potency [20] | max response [13] 17.5% | Potency [14] | Potency [15] | activation [16] 1.32% | Potency [17] | max response [18] 0.51% | outcome [19]
-4.18%: max response [12]

Oc1cccc(Cl)c1
-0.103%: max response [12]
inactive: Potency [1] | Potency [2] | caspase-3 activation [3] 0.0873% | outcome [4] | outcome [5] | Potency [6] | Potency [7] | outcome [8] | outcome [9] | Potency [10] | Potency [11] | Potency [20] | max response [13] 4.02% | Potency [14] | Potency [15] | activation [16] -0.063% | Potency [17] | max response [18] 1.59% | outcome [19]

ClCc1ccccc1
inactive: Potency [1] | Potency [2] | caspase-3 activation [3] 0.582% | outcome [4] | outcome [5] | Potency [6] | Potency [7] | outcome [8] | outcome [9] | Potency [10] | Potency [11] | Potency [20] | max response [13] 6.84% | Potency [14] | Potency [15] | Potency [17] | max response [18] -2.08% | outcome [19]
-2.86%: max response [12]

Cc1cc(Cl)ccc1O
inactive: Potency [1] | Potency [2] | caspase-3 activation [3] 4.09% | outcome [4] | outcome [5] | Potency [6] | Potency [7] | outcome [8] | outcome [9] | Potency [10] | Potency [11] | Potency [20] | max response [13] -5.53% | Potency [14] | Potency [15] | activation [16] 0.484% | max response [18] -0.864% | outcome [19]
-5.47%: max response [12]

Nc1cccc(Cl)c1
0.683%: max response [12]
inactive: Potency [1] | Potency [2] | caspase-3 activation [3] 11.8% | outcome [4] | outcome [5] | Potency [6] | Potency [7] | outcome [8] | outcome [9] | Potency [11] | Potency [20] | max response [13] -7.21% | Potency [14] | Potency [15] | activation [16] -0.221% | Potency [17] | max response [18] 1.89% | outcome [19]

Nc1cccc2ccccc12
active: Potency [16] 44.7 µM
inactive: Potency [1] | Potency [2] | outcome [4] | outcome [5] | outcome [8] | outcome [9] | Potency [10] | Potency [20] | max response [13] -9% | Potency [14] | Potency [15] | Potency [17]
-8.8%: max response [12]

O=C(Cl)c1ccccc1F
-4.19%: max response [12]
inactive: Potency [1] | Potency [2] | caspase-3 activation [3] 2.05% | outcome [4] | outcome [5] | Potency [6] | Potency [7] | outcome [8] | outcome [9] | Potency [10] | Potency [11] | Potency [20] | max response [13] 13.4% | Potency [14] | Potency [15] | activation [16] 4.83% | Potency [17] | max response [18] 4.78% | outcome [19]

CCCCCCCCCCCOC(=O)c1ccccc1C(=O)OCCCCCCCCCCC
5.25%: max response [12]
inactive: Potency [1] | Potency [2] | outcome [4] | outcome [5] | Potency [6] | Potency [7] | outcome [8] | outcome [9] | Potency [10] | Potency [11] | Potency [20] | max response [13] -3.34% | Potency [14] | Potency [15] | activation [16] -2.18% | Potency [17] | max response [18] 1.44%

Cc1coc2c1CCC(C)C2 (centres undefined)
-8.18%: max response [12]
inactive: Potency [1] | Potency [2] | caspase-3 activation [3] 0.203% | outcome [4] | outcome [5] | Potency [6] | Potency [7] | outcome [8] | outcome [9] | Potency [10] | Potency [11] | Potency [20] | max response [13] -0.116% | Potency [14] | Potency [15] | activation [16] 1.75% | Potency [17]

ClCCCCl
inactive: Potency [1] | Potency [2] | caspase-3 activation [3] 2.19% | outcome [4] | outcome [5] | Potency [6] | outcome [8] | outcome [9] | Potency [10] | Potency [11] | max response [13] 9.28% | Potency [14] | Potency [15] | activation [16] -1.95% | Potency [17] | max response [18] -3.7% | outcome [19]
-7.74%: max response [12]

C[N+](=O)[O-]
inactive: Potency [1] | Potency [2] | outcome [4] | outcome [5] | Potency [6] | Potency [7] | outcome [8] | Potency [10] | Potency [11] | Potency [20] | max response [13] 4.36% | Potency [14] | Potency [15] | activation [16] 0.25% | Potency [17]
-7.25%: max response [12]

CC1CC(=O)O1 (centres undefined)
-1.73%: max response [12]
inactive: Potency [1] | Potency [2] | caspase-3 activation [3] -1.79% | outcome [4] | outcome [5] | Potency [6] | Potency [7] | outcome [8] | outcome [9] | Potency [10] | Potency [11] | Potency [20] | max response [13] 4.5% | Potency [14] | Potency [15] | activation [16] 0.52% | Potency [17] | max response [18] 0.366% | outcome [19]
